Experimental data from PubChem BioAssay (NCATS).
Results filed as inconclusive are left out. The source made the active and inactive calls. Unless noted, calls follow the shape of the dose curve; as a rule, active = well fitted curve in the direction sought with a large enough effect; inconclusive = small, poorly fitted or top-dose-only effect, or another doubt; inactive = no such curve, though single readings can be large; an effect the other way counts as inactive or inconclusive.

How the values were obtained:
[1] = molecular target: Luciferin 4-monooxygenase (Photinus pyralis) (UniProt P08659); assay: Biochemical firefly luciferase enzyme assay for NPC (AID 624030);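 also: purified P. pyralis luciferase at 10 nM with luciferin and ATP substrate; 0% = DMSO and -100% = full luciferase inhibition by PTC124 control; nearly all actives have a fitted effect of over 70% in size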
Luciferin 4-monooxygenase (Photinus pyralis), sequence (P08659 whole entry, looked up): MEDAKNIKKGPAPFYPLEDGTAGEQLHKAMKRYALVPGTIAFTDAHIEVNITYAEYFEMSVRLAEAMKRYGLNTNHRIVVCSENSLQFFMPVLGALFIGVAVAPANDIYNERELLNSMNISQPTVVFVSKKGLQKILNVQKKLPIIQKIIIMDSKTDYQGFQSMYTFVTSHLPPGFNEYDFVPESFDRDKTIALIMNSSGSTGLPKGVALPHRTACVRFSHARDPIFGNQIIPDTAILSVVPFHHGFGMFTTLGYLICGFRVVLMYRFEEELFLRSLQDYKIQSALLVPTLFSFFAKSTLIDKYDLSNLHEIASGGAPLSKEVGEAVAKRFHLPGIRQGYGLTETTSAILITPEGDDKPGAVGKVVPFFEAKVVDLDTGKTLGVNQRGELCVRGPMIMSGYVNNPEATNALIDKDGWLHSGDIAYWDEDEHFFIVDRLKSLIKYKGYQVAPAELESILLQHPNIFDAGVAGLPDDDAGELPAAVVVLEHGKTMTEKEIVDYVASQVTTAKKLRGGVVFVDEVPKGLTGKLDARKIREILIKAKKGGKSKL
Summary of the method: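 Purified P. pyralis luciferase at 10 nM in 50 mM Tris Acetate (final), luminescence read within 5 minutes of enzyme addition to compounds. Activity normalised to PTC124 versus DMSO; concentration-response curves classed by r2, magnitude and activity.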

[2] = S16 Schwann cell viability assay (CellTiter-Glo assay) (AID 624031);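 also: cellular ATP luminescence as a viability measure; plate controls were DMSO-treated cells for no effect and cell-free wells for full effect; nearly all actives have a fitted effect of over 70% in size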
Summary of the method: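 Untransfected S16 rat Schwann cells; compound 24 h, 37 °C/5% CO2; CellTiter-Glo ATP luminescence. % activity vs no-cell wells and DMSO controls (0%); concentration-effect curves classed by r2, response magnitude, activity.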

[3] = S16 Schwann cell PMP22 intronic element firefly luciferase assay (AID 624032); also: potency is read from the fitted curve at half-maximal effect; nearly all actives have a fitted effect of over 30% in size
Summary of the method: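 Rat S16 Schwann cells stably carrying firefly luciferase driven by a PMP22 intronic element, in 10% FBS, treated 24 h at 37 C. ONE-Glo luminescence normalized to PTC124 control and DMSO (0%); curves classed by r2, magnitude and activity.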

[4] = S16 Schwann cell PMP22 intronic element beta-lactamase assay (AID 624044; calls by dose curve;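 also: 0% = DMSO and -100% = potassium clavulanate positive control; nearly all actives have a fitted effect of over 15% in size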); conditions: S16 rat Schwann cells, PMP22 element beta-lactamase FRET, 24 h; ratio activity, negative = inhibition: at 38.3 µM (top of the series) unless noted
Summary of the method: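 Beta-lactamase reporter under a PMP22 intronic regulatory element in stable S16 rat Schwann cells; 24 h compound exposure. 460 nm blue signal normalized between DMSO (0%) and potassium clavulanate, with 535 nm FRET tracking viability; curves classed by r2 and response.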

[5] = test system: 7G8; assay: qHTS profiling for inhibitors of Plasmodium falciparum proliferation (AID 504749);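 also: 0% = DMSO vehicle and full inhibition = artemisinin control; nearly all actives have a fitted effect of over 60% in size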; conditions: P. falciparum in erythrocytes, SYBR Green DNA, 72 h; series mostly up to 12.8 µM
Summary of the method: (§1)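 SYBR Green fluorescence (ex 485 nm, em 535 nm) reports parasite DNA after 72 h compound exposure of infected red cells at 0.3% parasitemia, 2.5% hematocrit; signal normalized to 0.29 uM artemisinin and vehicle wells.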

[6] = test system: AA1029; assay: as above; conditions: P. falciparum in erythrocytes, SYBR Green DNA, 72 h; series mostly up to 28.7 µM
Summary of the method: as §1

[7] = test system: CP191; assay: as above; conditions: P. falciparum in erythrocytes, SYBR Green DNA, 72 h; series mostly up to 28.7 µM
Summary of the method: as §1

[8] = test system: CP260; assay: as above; conditions: P. falciparum in erythrocytes, SYBR Green DNA, 72 h; series mostly up to 28.7 µM
Summary of the method: as §1

[9] = test system: CP291; assay: as above; conditions: P. falciparum in erythrocytes, SYBR Green DNA, 72 h; series mostly up to 28.7 µM
Summary of the method: as §1

[10] = test system: CP297; assay: as above; conditions: P. falciparum in erythrocytes, SYBR Green DNA, 72 h; series mostly up to 28.7 µM
Summary of the method: as §1

[11] = test system: CP315; assay: as above; conditions: P. falciparum in erythrocytes, SYBR Green DNA, 72 h; series mostly up to 28.7 µM
Summary of the method: as §1

[12] = test system: DIV14; assay: as above; conditions: P. falciparum in erythrocytes, SYBR Green DNA, 72 h; series mostly up to 28.7 µM
Summary of the method: as §1

[13] = test system: DIV17; assay: as above; conditions: P. falciparum in erythrocytes, SYBR Green DNA, 72 h; series mostly up to 28.7 µM
Summary of the method: as §1

[14] = test system: Dd2; assay: as above; conditions: P. falciparum in erythrocytes, SYBR Green DNA, 72 h; series mostly up to 28.7 µM
Summary of the method: as §1

[15] = test system: ICS; assay: as above; conditions: P. falciparum in erythrocytes, SYBR Green DNA, 72 h; series mostly up to 28.7 µM
Summary of the method: as §1

[16] = test system: JCK; assay: as above; conditions: P. falciparum in erythrocytes, SYBR Green DNA, 72 h; series mostly up to 28.7 µM
Summary of the method: as §1

[17] = test system: N140; assay: as above; conditions: P. falciparum in erythrocytes, SYBR Green DNA, 72 h; series mostly up to 28.7 µM
Summary of the method: as §1

[18] = test system: TAB165; assay: as above; conditions: P. falciparum in erythrocytes, SYBR Green DNA, 72 h; series mostly up to 28.7 µM
Summary of the method: as §1

[19] = NFAT Signaling Pathway (AID 444; active = well fitted curve in either direction with a large enough effect, not every such curve was filed as active;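 also: carbachol stimulus at about its EC50 of 1 µM final; % is scaled to controls: 0 for no effect and ±100 for the full control effect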); conditions: Jurkat NFAT-bla M1, carbachol, beta-lactamase ratio, 5 h; at 17.2 µM (top of the series)
Summary of the method: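 Jurkat cells with NFAT-driven β-lactamase reporter and co-expressed M1 receptor, stimulated with carbachol (final 1 uM, ~EC50), compound titration, 5 h at 37 °C. CCF4 loaded 1 h at RT; 460/530 nm ratio gave %activity and AC50.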

[20] = molecular target: Guanine nucleotide-binding protein G(i) subunit alpha-1 (Homo sapiens) (UniProt P63096); assay: qHTS Assay for Inhibitors of RGS12 GoLoco Motif Activity (Green Fluorophore) (AID 879);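 also: 0% = labeled peptide with Gαi1 and full inhibition = labeled peptide alone without protein; negative values mean loss of peptide binding seen as reduced polarization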
Guanine nucleotide-binding protein G(i) subunit alpha-1 (Homo sapiens), sequence (P63096 whole entry, looked up): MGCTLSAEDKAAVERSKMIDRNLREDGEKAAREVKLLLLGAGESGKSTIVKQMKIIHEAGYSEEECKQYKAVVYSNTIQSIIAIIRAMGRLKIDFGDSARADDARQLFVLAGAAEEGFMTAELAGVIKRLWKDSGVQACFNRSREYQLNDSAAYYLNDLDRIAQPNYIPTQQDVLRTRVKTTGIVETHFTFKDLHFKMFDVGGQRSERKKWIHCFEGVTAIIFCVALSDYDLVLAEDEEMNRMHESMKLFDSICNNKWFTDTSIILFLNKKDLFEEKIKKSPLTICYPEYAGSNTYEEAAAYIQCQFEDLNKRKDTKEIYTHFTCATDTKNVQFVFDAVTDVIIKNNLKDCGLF
Summary of the method: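 A drop in FITC polarization marked displacement of the FITC-tagged RGS12 GoLoco peptide (10 nM) from Gαi1 (50 nM). Compounds were incubated 10 min at room temperature in Tris pH 7.5 buffer containing 150 mM NaCl, 0.1 mM GDP and 0.05% NP40; unlabeled peptide titration served as control.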

C[C@]12CC[C@H]3[C@@H](CCC4=CC(=O)CC[C@@]43C)[C@@H]1CC[C@@H]2O
active: Potency [3] 8.09 µM
inactive: Potency [1] | Potency [2] | Potency [4] | Potency [5] | Potency [6] | Potency [7] | Potency [8] | Potency [9] | Potency [10] | Potency [11] | Potency [12] | Potency [13] | Potency [14] | Potency [15] | Potency [16] | Potency [17] | Potency [18]

O=C(NCNC(=O)N[C@H]1C(=O)NC(=O)N1CO)N[C@H]1C(=O)NC(=O)N1CO
inactive: activity change, negative = inhibition [19] -14%

CN1CC[C@]2(C)c3cc(O)ccc3N(C)[C@@H]12
inactive: outcome [20]
